Reference: PubChem BioAssay (NCATS)
Where “and” joins values, the source holds several entries; their conditions need not be identical. Equal entries are not always repeated. Calls of active or inactive are those of the source. Unless noted, calls follow the shape of the full dose curve.

Assays:
[1] = Cell Viability - BJ (AID 421); settings: BJ fibroblast viability, qHTS;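 also: potency is read from the fitted curve at half-maximal effect; cells exposed to compound for 40 hours at 37 °C before readout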
Procedure, shortened: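 Quantitative HTS: ATP depletion in BJ cells after 40 hr compound exposure in complete culture medium, detected with CellTiter-Glo; AC50 from standard Hill fits.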

[2] = Cell Viability - SK-N-SH (AID 435); settings: SK-N-SH neuroblastoma cell viability qHTS; also: potency is read from the fitted curve at half-maximal effect
Procedure, shortened: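 Cells seeded at 1500 per well and incubated 5 hr at 37 °C. Compound added, then 40 hr at 37 °C. CellTiter-Glo added, 20 min at room temperature, luminescence read.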

[3] = Cell Viability - N2a (AID 540; active = well fitted curve in the direction sought with a large enough effect; inconclusive = small, poorly fitted or top-dose-only effect, or another doubt; inactive = no such curve, though single readings can be large; an effect the other way counts as inactive or inconclusive;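 also: plate controls were DMSO alone for no effect and tamoxifen control for full effect; nearly all actives have a fitted effect of over 45% in size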); settings: N2a mouse neuroblastoma cell viability; activity change, negative = cytotoxicity: at 92.2 µM (top of the series)
Procedure, shortened: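 CellTiter-Glo ATP luminescence, read 20 min after reagent at room temperature, reported viability following 40 h compound treatment at 37 °C. N2a mouse neuroblastoma cells seeded 1500/well; Hill equation gave AC50.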

[4] = Cell Viability - NIH 3T3 (AID 541; active = well fitted curve in the direction sought with a large enough effect; inconclusive = small, poorly fitted or top-dose-only effect, or another doubt; inactive = no such curve, though single readings can be large; an effect the other way counts as inactive or inconclusive;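 also: cells exposed to compound for 40 hours; plate controls were DMSO alone for no effect and tamoxifen positive control for full effect; nearly all actives have a fitted effect of over 25% in size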); settings: NIH 3T3 cell viability, qHTS; activity change, negative = cytotoxicity: at 92.2 µM (top of the series)
Procedure, shortened: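 Intracellular ATP (CellTiter-Glo luminescence, 20 min at room temperature) measured after 40 hr compound exposure at 37 °C of 1000 NIH 3T3 mouse fibroblasts/well in complete medium; AC50 derived by Hill-equation modelling of qHTS concentration-response curves.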

[5] = Cell Viability - H-4-II-E (AID 543; active = well fitted curve in the direction sought with a large enough effect; inconclusive = small, poorly fitted or top-dose-only effect, or another doubt; inactive = no such curve, though single readings can be large; an effect the other way counts as inactive or inconclusive;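 also: cells exposed to compound for 40 hours; % is scaled to controls: 0 for no effect and ±100 for the full control effect; nearly all actives have a fitted effect of over 35% in size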); settings: H-4-II-E rat hepatoma viability; series mostly up to 92.2 µM
Procedure, shortened: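 CellTiter-Glo luminescence (intracellular ATP) measured after 40 h compound exposure at 37 °C in H-4-II-E rat hepatoma cells seeded at 1500/well. Values are AC50s fitted with the standard Hill equation.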

[6] = Cellular Toxicity (caspase-3) Jurkat (AID 655; active = well fitted curve in the direction sought with a large enough effect; inconclusive = small, poorly fitted or top-dose-only effect, or another doubt; inactive = no such curve, though single readings can be large; an effect the other way counts as inactive or inconclusive;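 also: cells exposed to compound for 16 h at 37 °C before reading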); settings: Jurkat caspase-3 activation, luminescence; caspase-3 activation: at 92.2 µM (top of the series), DMSO = 0%, tamoxifen = 100%
Procedure, shortened: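 Caspase 3/7 activation is scored as increased luminescence in Jurkat cells cultured with compound for 16 hours in complete medium. AC50 values come from Hill fits of qHTS concentration-response data normalized to DMSO and 100 uM tamoxifen controls.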

[7] = target: Glucocorticoid receptor (Homo sapiens) (UniProt P04150); assay: qHTS assay for small molecule agonists of glucocorticoid receptor signaling (AID 588532; active = well fitted curve in the direction sought with a large enough effect in the signal ratio, with a control signal flat; inconclusive = small, poorly fitted or top-dose-only effect, or a change in a side signal; inactive = no such curve, though single readings can be large or run the other way; the % refers to the signal ratio;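 also: 100% = dexamethasone at 0.1 µM and 0% = DMSO only wells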); settings: HeLa MMTV-bla, beta-lactamase ratio, agonist, 18 h; stronger effect = higher value; percent of dexamethasone control, DMSO zero
Sequence of Glucocorticoid receptor (Homo sapiens) (P04150 whole entry, looked up): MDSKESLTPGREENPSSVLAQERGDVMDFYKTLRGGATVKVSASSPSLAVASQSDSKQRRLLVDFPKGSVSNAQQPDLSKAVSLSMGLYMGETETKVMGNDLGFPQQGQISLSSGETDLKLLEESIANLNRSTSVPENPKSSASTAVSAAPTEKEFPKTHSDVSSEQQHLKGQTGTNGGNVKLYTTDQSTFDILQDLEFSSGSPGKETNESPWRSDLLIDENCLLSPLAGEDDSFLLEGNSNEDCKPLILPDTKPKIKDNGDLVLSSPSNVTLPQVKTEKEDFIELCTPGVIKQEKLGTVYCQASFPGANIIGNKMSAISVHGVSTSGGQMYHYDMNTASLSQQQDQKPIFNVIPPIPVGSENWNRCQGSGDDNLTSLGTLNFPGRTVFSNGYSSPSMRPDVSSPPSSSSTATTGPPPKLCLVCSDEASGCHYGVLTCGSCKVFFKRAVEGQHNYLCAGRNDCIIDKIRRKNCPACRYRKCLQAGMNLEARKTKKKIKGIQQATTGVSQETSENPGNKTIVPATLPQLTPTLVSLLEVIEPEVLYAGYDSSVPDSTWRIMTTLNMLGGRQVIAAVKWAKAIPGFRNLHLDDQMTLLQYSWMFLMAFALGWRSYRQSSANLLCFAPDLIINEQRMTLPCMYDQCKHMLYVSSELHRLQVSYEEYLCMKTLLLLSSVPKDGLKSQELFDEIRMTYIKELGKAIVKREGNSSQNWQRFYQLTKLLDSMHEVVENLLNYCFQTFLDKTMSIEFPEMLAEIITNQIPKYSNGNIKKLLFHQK
Procedure, shortened: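 Cells were plated and rested 3-5 h at 37 C, compounds were added in titration and incubated 18 h, then CCF4 substrate was loaded for 2 h at RT before reading blue/green fluorescence. EC50 came from Hill-equation fitting.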

[8] = target: Glucocorticoid receptor (Homo sapiens) (UniProt P04150); assay: qHTS assay for small molecule antagonists of glucocorticoid receptor signaling (AID 588533; active = well fitted inhibition curve with a large enough effect in the signal ratio, with a control signal flat, not every such curve was filed as active; inconclusive = small, poorly fitted or top-dose-only effect, or effect the other way, or a change in a side signal; the % refers to the signal ratio; also: % is scaled to controls: 0 for no effect and ±100 for the full control effect); settings: HeLa MMTV-bla, GRE beta-lactamase ratio, antagonist mode, 18 h; series mostly up to 76.8 µM
Procedure, shortened: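 Antagonist-mode qHTS: compound titrations added to GRE-bla HeLa cells, then dexamethasone 2 nM final; 18 h, 37 C. CCF4 FRET fluorescence normalized to dexamethasone and DMSO; IC50 from Hill fit.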

[9] = target: Peroxisome proliferator-activated receptor delta (Homo sapiens) (UniProt Q03181); assay: qHTS assay for small molecule agonists of peroxisome proliferator-activated receptor delta signaling (AID 588534); settings: HEK293T PPARdelta-UAS-bla, beta-lactamase ratio, 18 h; series mostly up to 76.7 µM;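 also: 0% = DMSO basal wells and 100% = positive control agonist at 10 µM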
Sequence of Peroxisome proliferator-activated receptor delta (Homo sapiens) (Q03181 whole entry, looked up): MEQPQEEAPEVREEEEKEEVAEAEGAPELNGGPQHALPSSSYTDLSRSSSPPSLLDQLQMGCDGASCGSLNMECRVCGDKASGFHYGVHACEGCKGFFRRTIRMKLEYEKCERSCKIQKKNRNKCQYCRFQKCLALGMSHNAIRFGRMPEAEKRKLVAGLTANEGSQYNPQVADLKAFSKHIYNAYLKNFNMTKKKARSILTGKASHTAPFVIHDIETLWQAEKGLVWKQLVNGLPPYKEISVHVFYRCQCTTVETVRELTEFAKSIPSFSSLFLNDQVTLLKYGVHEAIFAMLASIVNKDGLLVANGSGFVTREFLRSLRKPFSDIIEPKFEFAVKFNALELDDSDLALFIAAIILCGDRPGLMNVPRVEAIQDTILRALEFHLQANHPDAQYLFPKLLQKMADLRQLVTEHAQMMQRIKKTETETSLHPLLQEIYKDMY
Procedure, shortened: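 Agonist-mode beta-lactamase reporter readout (CCF4 dye, 2 h at RT) after 18 h at 37 °C exposure to a titration; Hill-equation fitting gave EC50 and maximal response.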

[10] = qHTS assay for small molecule antagonists of peroxisome proliferator-activated receptor delta signaling (AID 588535); settings: HEK293T PPARd-UAS-bla, beta-lactamase FRET ratio, 18 h; 460 nm channel;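 also: cells co-treated with a PPAR-delta agonist as stimulator during compound exposure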
Procedure, shortened: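 Fluorescence from CCF4-loaded GeneBLAzer PPAR-delta-UAS-bla HEK293T cells (2 hrs RT loading) quantified reporter inhibition after an 18 hr, 37 C compound exposure across a titration.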

[11] = target: Peroxisome proliferator-activated receptor gamma (Homo sapiens) (UniProt P37231); assay: qHTS assay for small molecule antagonists of peroxisome proliferator-activated receptor gamma signaling (AID 588537; active = well fitted inhibition curve with a large enough effect in the signal ratio, with a control signal flat, not every such curve was filed as active; inconclusive = small, poorly fitted or top-dose-only effect, or effect the other way, or a change in a side signal; the % refers to the signal ratio;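 also: reporter cells co-stimulated with 50 nM rosiglitazone agonist during compound treatment; % of control where 0% means no effect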); settings: HEK293 PPARg-UAS-bla, beta-lactamase ratio, antagonist mode; series mostly up to 76.8 µM
Sequence of Peroxisome proliferator-activated receptor gamma (Homo sapiens) (P37231 whole entry, looked up): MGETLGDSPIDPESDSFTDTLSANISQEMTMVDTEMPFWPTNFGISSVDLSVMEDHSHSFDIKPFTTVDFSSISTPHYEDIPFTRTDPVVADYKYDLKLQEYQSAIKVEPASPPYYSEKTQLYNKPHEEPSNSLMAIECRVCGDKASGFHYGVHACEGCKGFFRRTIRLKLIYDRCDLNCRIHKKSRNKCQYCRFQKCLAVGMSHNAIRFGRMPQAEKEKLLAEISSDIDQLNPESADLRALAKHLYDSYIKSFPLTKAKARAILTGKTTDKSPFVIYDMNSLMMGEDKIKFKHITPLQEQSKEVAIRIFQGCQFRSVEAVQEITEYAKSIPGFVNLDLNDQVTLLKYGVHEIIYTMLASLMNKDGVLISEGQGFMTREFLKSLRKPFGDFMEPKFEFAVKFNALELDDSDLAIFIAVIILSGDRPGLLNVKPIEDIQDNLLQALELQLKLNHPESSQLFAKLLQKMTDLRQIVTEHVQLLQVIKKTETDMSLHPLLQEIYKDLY
Procedure, shortened: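 Fluorescence at 460 and 530 nm (405 nm excitation) reported beta-lactamase cleavage of CCF4 after 2 h room-temperature loading. HEK293 reporter cells in 1% charcoal/dextran-treated FBS had received compound and rosiglitazone for 16 h.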

[12] = target: Vitamin D3 receptor (Homo sapiens) (UniProt P11473); assay: qHTS assay for small molecule antagonists of vitamin D receptor signaling (AID 588541); settings: HEK293T VDR-UAS-bla, beta-lactamase ratio, antagonist mode; series mostly up to 76.7 µM;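 also: receptor activated by calcitriol during compound treatment; % is scaled to controls: 0 for no effect and ±100 for the full control effect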
Sequence of Vitamin D3 receptor (Homo sapiens) (P11473 whole entry, looked up): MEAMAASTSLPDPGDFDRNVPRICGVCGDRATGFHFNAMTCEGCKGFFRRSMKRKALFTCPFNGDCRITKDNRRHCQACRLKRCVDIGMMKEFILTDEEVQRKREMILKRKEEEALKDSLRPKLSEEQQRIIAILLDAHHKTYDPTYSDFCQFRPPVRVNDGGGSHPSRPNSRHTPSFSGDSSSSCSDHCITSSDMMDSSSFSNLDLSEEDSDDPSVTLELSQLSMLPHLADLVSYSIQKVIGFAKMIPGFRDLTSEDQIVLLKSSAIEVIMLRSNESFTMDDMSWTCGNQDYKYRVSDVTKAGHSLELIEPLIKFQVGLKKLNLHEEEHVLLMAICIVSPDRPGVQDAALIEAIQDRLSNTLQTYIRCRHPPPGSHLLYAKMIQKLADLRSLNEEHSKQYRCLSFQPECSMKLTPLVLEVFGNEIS
Procedure, shortened: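 VDR-UAS-bla HEK293T cells in 2% charcoal-stripped FBS were stimulated with 1-alpha,25-dihydroxyvitamin D3 (3 nM final) plus compound for 16 h at 37 C. The beta-lactamase CCF4 readout was normalized to 50 nM agonist and DMSO, and Hill fits gave IC50.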

[13] = target: Retinoic acid receptor RXR-alpha (Homo sapiens) (UniProt P19793); assay: qHTS assay for small molecule agonists of retinoid X receptor alpha signaling (AID 588544); settings: HEK293T RXRa-UAS-bla, beta-lactamase reporter, 18 h; series mostly up to 76.7 µM;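 also: 0% = DMSO basal wells and 100% = reference agonist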
Sequence of Retinoic acid receptor RXR-alpha (Homo sapiens) (P19793 whole entry, looked up): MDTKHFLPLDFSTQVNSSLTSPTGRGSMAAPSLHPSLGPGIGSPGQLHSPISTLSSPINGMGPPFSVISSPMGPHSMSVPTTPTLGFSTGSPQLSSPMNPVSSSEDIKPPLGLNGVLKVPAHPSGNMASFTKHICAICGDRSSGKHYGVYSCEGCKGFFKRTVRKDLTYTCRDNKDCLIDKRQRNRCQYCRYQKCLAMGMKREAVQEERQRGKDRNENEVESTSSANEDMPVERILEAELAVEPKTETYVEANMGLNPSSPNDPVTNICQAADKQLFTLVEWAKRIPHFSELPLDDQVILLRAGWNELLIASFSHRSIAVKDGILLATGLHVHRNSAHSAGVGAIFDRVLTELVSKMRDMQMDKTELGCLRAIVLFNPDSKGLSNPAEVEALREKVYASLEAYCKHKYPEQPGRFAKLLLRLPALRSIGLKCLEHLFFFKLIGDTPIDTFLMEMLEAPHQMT

[14] = qHTS assay for small molecule agonists of the antioxidant response element (ARE) signaling pathway (AID 651741; active = well fitted activation curve with a large enough effect in the signal ratio; inconclusive = small, poorly fitted or top-dose-only effect, or effect the other way, or a change in a side signal; the % refers to the signal ratio; also: % of control where 0% means no effect); settings: HepG2 ARE-bla reporter, beta-lactamase FRET ratio, 16 h; series mostly up to 96 µM
Procedure, shortened: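 Stably integrated ARE-beta-lactamase reporter HepG2 cells; 16 h compound incubation, 37 C; LiveBLAzer FRET substrate 2 h at room temperature; fluorescence intensity.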

[15] = Cell Viability - SH-SY5Y (AID 544; active = well fitted curve in the direction sought with a large enough effect; inconclusive = small, poorly fitted or top-dose-only effect, or another doubt; inactive = no such curve, though single readings can be large; an effect the other way counts as inactive or inconclusive;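 also: cells exposed to compound for 40 hours; nearly all actives have a fitted effect of over 55% in size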); settings: SH-SY5Y neuroblastoma cell viability; viability change, negative = cytotoxic: at 92.2 µM (top of the series)
Procedure, shortened: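 Cytotoxicity measured via ATP-dependent luciferase luminescence (CellTiter-Glo) following 40 h, 37 °C exposure of 1500 SH-SY5Y cells per well. Concentration-response data were fitted with the standard Hill equation to give AC50.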

[16] = target: Bile acid receptor (Homo sapiens) (UniProt Q96RI1); assay: qHTS assay for small molecule antagonists of farnesoid X receptor signaling (AID 588526); settings: HEK293T FXR-UAS-bla, beta-lactamase ratio, antagonist mode; series mostly up to 76.7 µM; also: % is scaled to controls: 0 for no effect and ±100 for the full control effect
Sequence of Bile acid receptor (Homo sapiens) (Q96RI1 whole entry, looked up): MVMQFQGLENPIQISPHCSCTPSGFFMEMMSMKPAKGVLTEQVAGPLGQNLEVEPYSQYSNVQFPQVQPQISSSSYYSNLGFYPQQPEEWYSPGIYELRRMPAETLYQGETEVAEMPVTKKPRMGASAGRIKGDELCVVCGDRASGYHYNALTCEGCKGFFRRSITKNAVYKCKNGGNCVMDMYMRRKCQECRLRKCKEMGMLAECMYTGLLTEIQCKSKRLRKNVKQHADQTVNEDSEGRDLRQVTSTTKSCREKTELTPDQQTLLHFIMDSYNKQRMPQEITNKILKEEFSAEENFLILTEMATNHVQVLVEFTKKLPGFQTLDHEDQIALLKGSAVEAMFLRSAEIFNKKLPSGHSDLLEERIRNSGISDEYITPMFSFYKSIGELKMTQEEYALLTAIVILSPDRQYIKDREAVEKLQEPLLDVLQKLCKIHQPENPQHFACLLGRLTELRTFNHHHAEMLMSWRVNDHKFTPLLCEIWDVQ
Procedure, shortened: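 Antagonist mode: titrated compounds tested against chenodeoxycholic acid stimulation (normalized to 50 uM CDCA and DMSO) in GeneBLAzer HEK293T cells for 16 h. Beta-lactamase read by CCF4 fluorescence; IC50 from Hill fits.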

[17] = target: Bile acid receptor (Homo sapiens) (UniProt Q96RI1); assay: qHTS assay for small molecule agonists of farnesoid X receptor signaling (AID 588527); settings: HEK293T FXR-UAS-bla, beta-lactamase ratio, 16 h; stronger effect = higher value;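 also: 0% = vehicle basal and 100% = reference agonist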
Procedure, shortened: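 Quantitative HTS used FXR-UAS-bla HEK293T cells with 16 h compound incubation at 37 C. EC50 values came from concentration-response curves normalized to chenodeoxycholic acid.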

[18] = qHTS assay for small molecule disruptors of the mitochondrial membrane potential - 1 hr assay (AID 651754); settings: series mostly up to 92.2 µM; also: nearly all actives have a fitted effect of over 35% in size; also: potency is read from the fitted curve at half-maximal effect
Procedure, shortened: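 Mitochondrial potential in living HepG2 cells after 1 hr compound treatment at 37C was read with Mito-MPS dye added for a further 30 min. Red aggregate and green monomer fluorescence were measured; loss of potential leaves dye as cytoplasmic monomers.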

[19] = target: Estrogen receptor (Homo sapiens) (UniProt P03372); assay: qHTS assay for small molecule antagonists of estrogen receptor alpha signaling (AID 588513; active = well fitted curve in the direction sought with a large enough effect in the signal ratio, with a control signal flat, not every such curve was filed as active; inconclusive = small, poorly fitted or top-dose-only effect, or effect the other way, or a change in a side signal; inactive = no such curve, though single readings can be large or run the other way; the % refers to the signal ratio; also: potency is read from the fitted curve at half-maximal effect); settings: ER-alpha-UAS-bla HEK293, beta-lactamase ratio, antagonist mode; series mostly up to 76.9 µM
Sequence of Estrogen receptor (Homo sapiens) (P03372 whole entry, looked up): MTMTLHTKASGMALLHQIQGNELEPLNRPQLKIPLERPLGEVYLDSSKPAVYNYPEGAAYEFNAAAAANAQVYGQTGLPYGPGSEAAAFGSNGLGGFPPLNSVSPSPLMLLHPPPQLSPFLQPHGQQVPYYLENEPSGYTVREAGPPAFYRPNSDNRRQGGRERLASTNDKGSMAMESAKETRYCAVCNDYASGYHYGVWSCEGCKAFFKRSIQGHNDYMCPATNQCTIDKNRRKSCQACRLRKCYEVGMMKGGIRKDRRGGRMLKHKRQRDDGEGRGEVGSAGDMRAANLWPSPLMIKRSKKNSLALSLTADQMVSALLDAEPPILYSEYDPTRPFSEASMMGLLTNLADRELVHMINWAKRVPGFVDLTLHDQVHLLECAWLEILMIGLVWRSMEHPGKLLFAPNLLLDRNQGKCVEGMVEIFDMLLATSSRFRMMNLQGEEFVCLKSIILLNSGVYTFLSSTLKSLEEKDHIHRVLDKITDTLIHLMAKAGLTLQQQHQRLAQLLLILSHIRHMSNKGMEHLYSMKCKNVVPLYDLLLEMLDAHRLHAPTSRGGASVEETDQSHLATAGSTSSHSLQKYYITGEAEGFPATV
Procedure, shortened: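 Cells were plated at 5000/well and incubated 4 h at 37 C. Compounds were added as 1:2 dilution series, duplicates. 17-beta-estradiol (0.5nM final) was added for 18 h before CCF4 detection.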

[20] = target: Estrogen receptor (Homo sapiens) (UniProt P03372); assay: qHTS assay for small molecule agonists of estrogen receptor alpha signaling (AID 588514); settings: ER-alpha-UAS-bla HEK293, beta-lactamase ratio, 18 h; series mostly up to 76.8 µM;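 also: 0% = vehicle only and 100% = reference agonist; nearly all actives have a fitted effect of over 70% in size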
Procedure, shortened: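 EC50 and efficacy came from Hill fits of beta-lactamase reporter signal (CCF4 dye, 2 h at room temperature) scaled between DMSO and 20 nM 17-beta-estradiol. Agonist mode: HEK293 ER-alpha-UAS-bla cells in charcoal/dextran-stripped serum medium, 18 h compound exposure at 37 C.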

CC(C)(C)c1ccccc1O
11% and 14.4%: max response [10]
inactive: Potency [1] > 92 µM | Potency [2] > 92 µM | Potency [3] | Potency [4] | Potency [5] | caspase-3 activation [6] -1.03% | activation [7] 2.08% and 7.02% | outcome [8] | outcome [9] | Potency [11] | outcome [12] | outcome [13] | Potency [14]

CC(C)(Cl)[N+](=O)[O-]
inactive: Potency [1] > 92 µM | Potency [2] > 92 µM | Potency [3] | Potency [4] | Potency [5] | Potency [15] | caspase-3 activation [6] 0.332% | outcome [16] | activation [17] 0.224% | activation [7] -3.18% | outcome [9] | Potency [11] | outcome [12] | Potency [14]

COc1ccccc1N
inactive: Potency [1] > 92 µM | Potency [2] > 92 µM | Potency [3] | Potency [4] | Potency [5] | Potency [15] | Potency [11] | Potency [18]

Oc1cccc(Cl)c1Cl
inactive: Potency [1] > 92 µM | Potency [2] > 92 µM | Potency [3] | Potency [5] | Potency [15] | caspase-3 activation [6] 0.319% | Potency [19] | Potency [20] | activation [7] -0.403% | outcome [8] | outcome [9] | Potency [11] | outcome [13] | Potency [18]

CCN(N=O)C(N)=O
-10.7%: max response [10]
inactive: Potency [1] > 92 µM | Potency [4] | Potency [5] | caspase-3 activation [6] 0.577% | Potency [19] | Potency [20] | outcome [16] | activation [17] -1.35% | activation [7] -3.98% | outcome [9] | Potency [11] | outcome [12] | outcome [13] | Potency [18]

COP(=S)(OC)SCn1nnc2ccccc2c1=O
active: Potency [19] 31.6 µM [inconclusive]
inactive: Potency [1] > 92 µM | caspase-3 activation [6] -1.97% | Potency [20] | outcome [9] | outcome [12]

Cc1cc(C)cc(OP(=O)(Oc2cc(C)cc(C)c2)Oc2cc(C)cc(C)c2)c1
active: activity change, negative = cytotoxicity [3] -83.5% | Potency [18] 11.9 µM
inactive: Potency [1] > 92 µM | Potency [2] > 92 µM | Potency [15] | caspase-3 activation [6] 0.111% | Potency [19] | activation [17] 0.362% | activation [7] -3.84% | outcome [8] | Potency [11]

CC(C)(COCC1CO1)COCC1CO1 (configuration not stated)
inactive: Potency [1] > 92 µM | Potency [3] | Potency [5] | caspase-3 activation [6] 14.4% | Potency [19] | Potency [20] | outcome [16] | activation [17] 1.49% | outcome [8] | outcome [12] | Potency [18]
0.207%: max response [10]
active: activity change, negative = cytotoxicity [4] -105%

CCOS(C)(=O)=O
-10.7%: max response [10]
inactive: Potency [1] > 92 µM | Potency [2] > 92 µM | Potency [3] | Potency [5] | Potency [15] | caspase-3 activation [6] 0.622% | outcome [16] | activation [17] 1.7% | outcome [9] | outcome [13] | Potency [18]
